“And” between values parts separate entries of the source, which are not always exact repeats. Equal entries are not always repeated. Inconclusive results are not listed. Where a call stands in place of a potency, no number is given. The source made the active and inactive calls. Calls follow the shape of the dose curve; as a rule, active = well fitted cell-killing curve with a large enough effect in the repeat runs; inconclusive = weak or mixed curves, or effect the other way; inactive = no such curve, though single readings can be large or run the other way. Positions of bridges follow the written chain, without caps; N, C: chain ends. Non-standard residues stand in square brackets, D forms with d. Residues, ends and D or L forms follow the SMILES beside them. *: point of attachment. Dab(CH2SO3H) = N[C@@H](CCNCS(=O)(=O)O)C(=O)O; X3 = CC[C@@H](C)CCCCC(=O)*; Orn = NCCC[C@H](N)C(=O)O; Dab = NCC[C@H](N)C(=O)O
Potency is read from the fitted curve at half-maximal effect.

The nature of this test: qHTS assay to identify small molecule antagonists of the glucocorticoid receptor (GR) signaling pathway - cell viability counter screen (AID 720693). Also: nearly all actives have a fitted effect of over 55% in size. To be noted: GR-bla HeLa viability, CellTiter-Glo luminescence, 18 h, with 5 nM dexamethasone present; series mostly up to 58.5 µM. An excerpt:
National Center for Advancing Translational Sciences [NCATS]
NIH Chemical Genomics Center [NCGC]
U.S. Environmental Protection Agency [EPA]
National Institutes of Environmental Health Sciences [NIEHS]
National Toxicology Program [NTP]
U.S. Food and Drug Administration [FDA]
The Glucocorticoid receptor (GR) is one of the members of the nuclear receptor family of ligand-dependent transcription factors. GR plays a critical role in carbohydrate, protein and lipid metabolisms and programmed cell death. CellSensor GR-bla HeLa cell line (Invitrogen) contains a beta-lactamase reporter gene under the control of the glucocorticoid response element stably integrated into HeLa cells, a cervical cancer cell line that expresses glucocorticoid receptor. The activation of the reporter gene under culture conditions can be detected by fluorescence intensity. This cell line has been used to screen the Tox21 10K compound library and to identify the compounds that inhibit the GR signaling. The cytotoxicity of the Tox21 compound library against the GR-bla HeLa cell line was tested in parallel by measuring the cell viability using CellTiter-Glo assay in the same wells.
Tox21 Assay Protocol Summary:
The GR-bla HeLa cells were dispensed at 1500 cells/5 ul/well in 1536-well black wall/clear bottom plates using a Multidrop Combi (ThermoFisher Scientific, Waltham, MA) dispenser. After the assay plates were incubated at a 37 C/5% CO2 incubator for 4 hours, 23 nL of compounds dissolved in DMSO, positive controls or DMSO only was transferred to the assay plate by a pintool station (Kalypsys, San Diego, CA), followed by addition of 1 uL of dexamethasone (5 nM, final concentration in the well). The plates were incubated at 37 C for 18 hours. After 1 uL of LiveBLAzerTM B/G FRET substrate was added using a Flying Reagent Dispenser (Aurora Discovery, San Diego, CA), the plates were incubated at room temperature (RT) for 2 hours, and fluorescence intensity was measured by an Envision plate reader (PerkinElmer, Shelton, CT). After measurement of bla assay, 3 ul CellTiter-Glo (Promega, Madison, WI) was added to measure the cytotoxicity and the plates were then incubated at RT for 30 min. The luminescence was measured using a ViewLux (Perkin Elmer) plate reader.
With `CS(=O)(=O)c1ccc([C@@H](O)[C@@H](COC(=O)CN)NC(=O)C(Cl)Cl)cc1`, the Potency entry was “inactive”. Take `Cc1cc(=O)c(C(=O)N[C@@H](C(=O)N[C@@H]2C(=O)N3C(C(=O)O)=C(CSc4nnnn4C)CS[C@H]23)c2ccc(O)cc2)c[nH]1`: the Potency result is “inactive”. Take `CC(C)CCC[C@@H](C)[C@H]1CC[C@H]2[C@@H]3CC=C4C[C@@H](O)CC[C@]4(C)[C@H]3CC[C@]12C`: the Potency entry was “inactive”. Turning to `CCc1ncnc2cc(OC)c(OC)cc12`, the Potency entry was “inactive”.

Turning to `CC[C@H]1OC(=O)C[C@@H](O)[C@H](C)[C@@H](O[C@@H]2O[C@H](C)[C@@H](O)[C@H](N(C)C)[C@H]2O)[C@@H](CCN2C[C@H](C)C[C@H](C)C2)C[C@@H](C)C(=O)/C=C/C(C)=C/[C@@H]1CO[C@@H]1O[C@H](C)[C@@H](O)[C@@H](OC)[C@H]1OC`, the Potency result was “inactive”. Take `COc1ccc(/C=C/C(=O)Nc2ccccc2C(=O)O)cc1OC`: the Potency entry was “inactive”. As to `CC[C@@H](C)CCCCC(=O)N[C@@H](CCNCS(=O)(=O)O)C(=O)N[C@H](C(=O)N[C@@H](CCNCS(=O)(=O)O)C(=O)N[C@H]1CCNC(=O)[C@H]([C@@H](C)O)NC(=O)[C@H](CCNCS(=O)(=O)O)NC(=O)[C@H](CCNCS(=O)(=O)O)NC(=O)[C@H](CC(C)C)NC(=O)[C@@H](CC(C)C)NC(=O)[C@H](CCNCS(=O)(=O)O)NC1=O)[C@@H](C)O` (X3-[Dab(CH2SO3H)]T[Dab(CH2SO3H)][Dab][Dab(CH2SO3H)][dL]L[Dab(CH2SO3H)][Dab(CH2SO3H)]T; lactam 4-C), the Potency result is “inactive”. As to `O=P(O)(O)CP(=O)(O)O`, the Potency entry was “inactive”.

For the compound `CCCCCCCC/C=C\CCCCCCCC(=O)N(CCO)CCO`, the Potency is 48.8 µM (active). In the case of `CO/N=C(\C(=O)N[C@@H]1C(=O)N2C(C(=O)O)=C(COC(C)=O)CS[C@H]12)c1csc(N)n1` (stereo in doubt), the Potency entry was “inactive”. With `COc1cc2c(cc1O)CCN[C@]21CS[C@@H]2c3c(OC(C)=O)c(C)c4c(c3[C@H](COC1=O)N1[C@@H]2[C@H]2c3c(cc(C)c(OC)c3O)C[C@@H]([C@@H]1O)N2C)OCO4`, the Potency was 60.1 nM (active) and 17.4 nM (active). Take `CCN(CC)C(=O)[C@]1(c2ccccc2)C[C@@H]1CN`: the Potency entry was “inactive”. Regarding `Cc1cc(Br)ccc1NC(=O)CCl`, the Potency was 43.6 µM (active). In the case of `Cc1cccc(C)c1NC(=O)C1CCCCN1C` (stereo not given), the Potency entry was “inactive”. `C[C@@H]1C(=O)NC2=Nc3cccc(Cl)c3CN21`: the Potency result is “inactive”.

Regarding `CC(C)C[C@@H]1NC(=O)[C@H](CCCN)NC(=O)[C@H](C(C)C)NC(=O)[C@@H]2CCCN2C(=O)[C@@H](Cc2ccccc2)NC(=O)[C@H](CC(C)C)NC(=O)[C@H](CCCN)NC(=O)[C@H](C(C)C)NC(=O)[C@@H]2CCCN2C(=O)[C@@H](Cc2ccccc2)NC1=O` (cyclo(V[Orn]L[dF]PV[Orn]L[dF]P)), the Potency was 19 µM (active). In the case of `CO[C@H](C(=O)[C@@H](O)[C@@H](C)O)C1Cc2cc3cc(O[C@H]4C[C@@H](O[C@H]5C[C@@H](O)[C@H](O)[C@@H](C)O5)[C@@H](O)[C@@H](C)O4)c(C)c(O)c3c(O)c2C(=O)[C@H]1O[C@H]1C[C@@H](O[C@H]2C[C@@H](O[C@H]3C[C@](C)(O)[C@H](O)[C@@H](C)O3)[C@H](O)[C@@H](C)O2)[C@H](O)[C@@H](C)O1` (stereo not given in full) it was 1.34 µM (active); in that of `Cc1ccc(C(C)(C)c2ccc(C)cc2)cc1`, “inactive”; in that of `N=C(N)c1ccc(/C=C/c2ccc(C(=N)N)cc2O)cc1`, “inactive”. Take `CSCC[C@H](NC(=O)[C@H](Cc1ccc(OS(=O)(=O)O)cc1)NC(=O)[C@@H](N)CC(=O)O)C(=O)NCC(=O)N[C@@H](Cc1c[nH]c2ccccc12)C(=O)N[C@@H](CCSC)C(=O)N[C@@H](CC(=O)O)C(=O)N[C@@H](Cc1ccccc1)C(N)=O`: the Potency result was “inactive”. In the case of `COc1ccc(/C=C/C(=O)O)cc1` it was “inactive”. With `CN1CC[C@H](c2c(O)cc(O)c3c(=O)cc(-c4ccccc4Cl)oc23)[C@H](O)C1`, the Potency is 0.601 µM (active). With `O=C(CCCN1CCN2CCCC2C1)c1ccc(F)cc1` (stereo not given) the entry was “inactive”; with `C[C@H]1O[C@@H](O[C@H]2CC[C@@]3(C)[C@H](CC[C@@H]4[C@@H]3C[C@@H](O)[C@]3(C)[C@@H](C5=CC(=O)OC5)CC[C@]43O)C2)C[C@H](O)[C@@H]1O[C@H]1C[C@H](O)[C@H](O[C@H]2C[C@H](O)[C@H](O[C@@H]3O[C@H](CO)[C@@H](O)[C@H](O)[C@H]3O)[C@@H](C)O2)[C@@H](C)O1`, 1.34 µM (active); with `C=C1C(CCl)(CCl)C2(Cl)C(Cl)C(Cl)C1(Cl)C2(Cl)Cl` (stereo not given), 13.4 µM (active). For `CC(=O)OCC(=O)[C@@]1(O)CC[C@H]2[C@@H]3CCC4=CC(=O)CC[C@]4(C)C3=CC[C@@]21C`, the Potency result was “inactive”. `C=C(Nc1ccc(OCC)cc1)Nc1ccc(OCC)cc1`: the Potency result was “inactive”. With `CCOC(=O)Cc1ccc(-c2ccccc2)cc1` the entry was “inactive”; with `CC[C@H](C)C(=O)O[C@H]1CCC=C2C=C[C@H](C)[C@H](CC[C@@H]3C[C@@H](O)CC(=O)O3)[C@H]21`, “inactive”. With `Cc1ncc(C[n+]2csc(CCOP(=O)(O)O)c2C)c(N)n1` the entry was “inactive”; with `CN1C(C(=O)Nc2ccccn2)C(=O)c2sc(Cl)cc2S1(=O)=O` (stereo not given), “inactive”; with `CCN1\C(=C/C=C/C=C/c2sc3ccccc3[n+]2CC)Sc2ccccc21`, 23.9 µM (active) and 21.3 µM (active).

As for `CC1(C)CCC(NC(=O)[C@@H](N)CCC(=O)O)CC1`, the Potency entry was “inactive”. For the compound `CCCn1c(=O)[nH]c(=O)c2[nH]cnc21`, the Potency result is “inactive”. Regarding `OCCCNc1ccccc1`, the Potency result is “inactive”.

Turning to `NC(=O)c1cc[n+](CC2=C(C(=O)O)N3C(=O)[C@@H](NC(=O)C(c4ccccc4)S(=O)(=O)[O-])[C@H]3SC2)cc1` (stereo not given in full), the Potency result is “inactive”. In the case of `O=[N+]([O-])c1ccc(O)c2ncccc12`, the Potency result was “inactive”. `COC(=O)[C@H]1[C@H]2C[C@H]3c4[nH]c5ccccc5c4CCN3C[C@H]2CC[C@@H]1O`: the Potency entry is “inactive”.

`CC1CCCCN1CCCOC(=O)c1ccccc1` (stereo not given): the Potency entry is “inactive”. Consider `CCCCCCOC(=O)c1cccnc1`, for which the Potency result was “inactive”.

The values are drawn from PubChem BioAssay (Tox21).
